Screening results from PubChem.
Compounds with a hit are over-represented: about 3.5% of the library has one in this group of screens.
Pf apPOL block – Pf-apPOL inhibitors, biochemical, fluorescence. 0.25% of 210,000 active. inhibition, % at 10 µM. Recombinant Pf-apPOL, molecular beacon fluorescence, 1.5 h
mHTT CaM bind – mutant huntingtin-calmodulin interaction inhibitors – biochemical, AlphaScreen, primary screen; P42858; AlphaScreen His-mHTT/GST-CaM binding, luminescence; inhibition, % at 15 µM; 3.6% of 190,000 active; AID 1671202, 2021;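 note: 0% = both proteins with DMSO and 100% = one protein alone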
Target sequence (P42858 whole entry, looked up, stated change not applied): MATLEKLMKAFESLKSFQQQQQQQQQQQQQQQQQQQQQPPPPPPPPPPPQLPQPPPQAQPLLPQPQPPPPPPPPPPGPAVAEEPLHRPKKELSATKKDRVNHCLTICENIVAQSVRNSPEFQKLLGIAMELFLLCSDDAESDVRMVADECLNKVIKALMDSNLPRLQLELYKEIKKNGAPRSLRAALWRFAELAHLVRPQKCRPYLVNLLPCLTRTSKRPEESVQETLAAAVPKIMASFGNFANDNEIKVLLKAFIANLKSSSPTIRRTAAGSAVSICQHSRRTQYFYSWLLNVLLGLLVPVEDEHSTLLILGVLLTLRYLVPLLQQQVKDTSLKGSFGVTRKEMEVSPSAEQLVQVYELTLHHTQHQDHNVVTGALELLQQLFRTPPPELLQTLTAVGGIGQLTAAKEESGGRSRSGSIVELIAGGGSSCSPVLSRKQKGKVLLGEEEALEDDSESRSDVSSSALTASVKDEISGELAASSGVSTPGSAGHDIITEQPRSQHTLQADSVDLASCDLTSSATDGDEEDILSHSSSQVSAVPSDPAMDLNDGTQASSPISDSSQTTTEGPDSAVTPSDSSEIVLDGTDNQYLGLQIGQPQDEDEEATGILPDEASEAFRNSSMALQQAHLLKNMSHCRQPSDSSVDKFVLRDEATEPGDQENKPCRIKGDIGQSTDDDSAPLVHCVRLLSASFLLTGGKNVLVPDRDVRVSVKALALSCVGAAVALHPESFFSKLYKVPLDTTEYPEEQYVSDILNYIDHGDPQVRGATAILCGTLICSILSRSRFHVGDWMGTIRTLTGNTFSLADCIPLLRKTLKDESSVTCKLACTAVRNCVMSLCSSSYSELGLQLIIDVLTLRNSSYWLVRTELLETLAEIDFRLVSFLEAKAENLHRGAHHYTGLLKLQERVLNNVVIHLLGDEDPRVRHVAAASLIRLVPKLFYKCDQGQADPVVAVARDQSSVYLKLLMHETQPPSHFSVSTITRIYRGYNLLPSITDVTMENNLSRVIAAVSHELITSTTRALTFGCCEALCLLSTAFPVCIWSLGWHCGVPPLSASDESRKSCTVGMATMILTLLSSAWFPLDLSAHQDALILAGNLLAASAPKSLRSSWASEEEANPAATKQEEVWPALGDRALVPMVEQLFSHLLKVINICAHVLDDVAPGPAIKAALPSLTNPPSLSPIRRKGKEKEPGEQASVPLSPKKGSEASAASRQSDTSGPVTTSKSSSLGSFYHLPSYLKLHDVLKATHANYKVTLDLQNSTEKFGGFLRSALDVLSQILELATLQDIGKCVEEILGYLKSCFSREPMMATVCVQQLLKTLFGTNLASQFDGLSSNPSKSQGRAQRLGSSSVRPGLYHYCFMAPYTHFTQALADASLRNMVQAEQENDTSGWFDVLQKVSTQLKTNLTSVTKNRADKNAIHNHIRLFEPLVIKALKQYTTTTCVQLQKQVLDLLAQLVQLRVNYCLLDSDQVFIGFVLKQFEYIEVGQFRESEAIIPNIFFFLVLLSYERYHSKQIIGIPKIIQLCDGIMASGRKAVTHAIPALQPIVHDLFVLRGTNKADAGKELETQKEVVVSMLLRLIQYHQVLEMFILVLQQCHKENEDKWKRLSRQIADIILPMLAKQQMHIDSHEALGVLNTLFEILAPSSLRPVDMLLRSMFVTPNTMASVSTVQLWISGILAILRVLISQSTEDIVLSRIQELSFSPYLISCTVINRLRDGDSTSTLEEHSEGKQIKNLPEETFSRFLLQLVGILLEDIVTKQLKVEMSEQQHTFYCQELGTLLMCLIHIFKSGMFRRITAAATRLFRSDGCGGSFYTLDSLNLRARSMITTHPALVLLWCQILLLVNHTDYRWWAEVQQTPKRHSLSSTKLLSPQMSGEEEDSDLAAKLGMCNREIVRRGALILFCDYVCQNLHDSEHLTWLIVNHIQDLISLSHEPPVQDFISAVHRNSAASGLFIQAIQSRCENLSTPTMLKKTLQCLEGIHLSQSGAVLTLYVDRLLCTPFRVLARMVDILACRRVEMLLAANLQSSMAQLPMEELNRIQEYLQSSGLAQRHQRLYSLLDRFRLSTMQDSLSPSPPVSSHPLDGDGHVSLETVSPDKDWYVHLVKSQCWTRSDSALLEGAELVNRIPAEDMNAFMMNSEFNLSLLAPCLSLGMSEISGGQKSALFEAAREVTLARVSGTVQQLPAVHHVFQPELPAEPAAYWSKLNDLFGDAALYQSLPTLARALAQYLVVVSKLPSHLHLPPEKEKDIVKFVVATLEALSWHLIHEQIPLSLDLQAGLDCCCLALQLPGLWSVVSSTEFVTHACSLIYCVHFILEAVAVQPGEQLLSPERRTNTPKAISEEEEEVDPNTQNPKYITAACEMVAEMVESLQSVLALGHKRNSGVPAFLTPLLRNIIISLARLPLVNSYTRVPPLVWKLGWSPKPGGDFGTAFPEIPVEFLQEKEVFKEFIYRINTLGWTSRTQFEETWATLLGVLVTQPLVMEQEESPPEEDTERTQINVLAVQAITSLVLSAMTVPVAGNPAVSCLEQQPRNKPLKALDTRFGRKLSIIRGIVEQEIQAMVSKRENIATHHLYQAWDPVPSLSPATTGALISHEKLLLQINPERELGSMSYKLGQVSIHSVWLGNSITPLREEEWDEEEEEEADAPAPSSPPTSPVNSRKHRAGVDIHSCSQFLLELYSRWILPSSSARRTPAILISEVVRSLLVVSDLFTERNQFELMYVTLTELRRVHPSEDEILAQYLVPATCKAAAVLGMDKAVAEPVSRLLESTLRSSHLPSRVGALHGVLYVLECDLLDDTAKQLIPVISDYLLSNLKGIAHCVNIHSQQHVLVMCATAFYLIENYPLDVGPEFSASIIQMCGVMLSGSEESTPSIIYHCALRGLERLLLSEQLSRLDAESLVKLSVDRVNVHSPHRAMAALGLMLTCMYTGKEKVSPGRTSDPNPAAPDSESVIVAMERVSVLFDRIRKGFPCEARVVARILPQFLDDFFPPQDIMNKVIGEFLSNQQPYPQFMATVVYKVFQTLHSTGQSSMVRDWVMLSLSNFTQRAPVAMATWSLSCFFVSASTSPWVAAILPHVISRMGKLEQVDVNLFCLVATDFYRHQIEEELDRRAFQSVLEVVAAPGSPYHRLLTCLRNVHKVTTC
An asterisk follows results filed as active; . = no result given; ! = not active in a repeat. Cut-off read from the data, not from the text of the source: active = inhibition above about 50%; inactive = the rest.

SMILES	Pf apPOL block	mHTT CaM bind
COc1ccc(-c2c(C#N)c(N)nc(SCC(=O)c3ccc(O)c(O)c3)c2C#N)cc1	-6	99*
NC(=S)N=Nc1c2nnnc2c(NNC(N)=S)c2n[nH][nH]c12	.	100*
O=C(NCCc1csc(C2CCN(C(=O)NC3CCCCC3)CC2)n1)C1CC1	3	6
CCOc1nn(CC)cc1C(=O)N1CCN(c2cccc(Cl)c2)CC1	-12	91*
Cc1ccc(S(=O)(=O)CCSc2n[nH]c(=O)n2-c2ccccc2C(F)(F)F)cc1	-8	.
O=C(NCCNc1ccc(Nc2ccccn2)nn1)c1ncccn1	-1	100*
COc1nc(N)c(C#N)c(-c2ccc3c(c2)OCO3)c1C#N	-19	40
COc1ccc(-c2csc(Nc3ccccc3OC)n2)cc1F	11	43
CCn1cc(C(=O)Nc2ccc(S(N)(=O)=O)cc2)c(=O)c2ccc(C)nc21	-1	7
Clc1cccc(C2CC(c3ccc(I)cc3)Nc3ncnn32)c1 (stereo unspecified)	-3	51*
CCN(CC)CCNC(=O)CN1C(=O)/C(=C/c2ccc(Cl)cc2)Sc2ccccc21	4	59*
Cc1ccc(C(=O)N2CCCn3nc(-c4ccc(Cl)cc4)cc3C2)s1	3	71*
Cn1c(-c2ccc(S(=O)(=O)O)o2)nc2ccccc21	2	-3
Nc1ccc2nc(CCc3nc4ccc(N)cc4[nH]3)[nH]c2c1	-3	35
COc1ccccc1CCNC(=O)c1cn(C)nn1	-4	-11
Cc1cc2c(cc1C)N[C@]1(C[C@H]3CCCC(=O)N4CC[C@@H](C1)[C@@H]34)C(=NC(C)(C)CC(C)(C)C)N2	-4	100*
COc1ccc(NS(=O)(=O)c2ccc3[nH]c4c(c3c2)CCCC4)cc1	-5	80*
CC(=O)N1CCc2[nH]c3ccc(C(=O)NCCc4nc5ccccc5n4C)cc3c2C1	-2	14
CCc1ccc(C2=NC(C(C)C)NC(c3cc(Br)ccc3O)C2)cc1 (stereo unspecified)	-2	35
N=C1S/C(=C\c2ccc(-c3cccc(C(=O)O)c3)o2)C(=O)N1c1nonc1N	-1	47
COc1cccc(C(=O)N2CCN(c3nc(C)nc(C)c3Cc3ccccc3)CC2)c1	1	2
Cc1cccc(CN2CCCn3nc(C(=O)NCc4cccc(Cl)c4)cc3C2=O)c1	0	-6
CCOc1cccc(C(=O)Nc2ccccc2[N+](=O)[O-])c1	2	42
COc1ccc(CNC(=O)c2ccc3[nH]c4c(c3c2)CN(C(C)=O)CC4)c(OC)c1	-3	51*
CC1=Nc2ccccc2C1=Cc1c(O)n(-c2cccc(Br)c2)c(=O)[nH]c1=O	-2	96*
SMILES	Pf apPOL block	mHTT CaM bind
CCNC(=O)c1cc2c(=O)n3ccccc3nc2n(Cc2ccco2)c1=N	16	18
CCn1cc2c3c(cccc31)CN(C(=O)Cc1cccc(F)c1)CC2	-2	66*
CCCN(CCC)C(=O)C(CC)c1ccccc1 (stereo unspecified)	-1	-4
O=C(c1ccc(=O)n(Cc2ccc(F)cc2)n1)N1CCc2ccccc2C1	-20	14
O=C(CSC1=NCCS1)NCCSCc1ccco1	-3	.
COc1ccc(OC)c(NC(=O)N2CC(C)Oc3ccc(C)cc32)c1 (stereo unspecified)	-16	62*
COc1ccc(-c2c(C#N)c(N)n3c(nc4ccccc43)c2C#N)cc1	-1	94*
CC1CN=C2C=C(N3CCN(C(=O)Nc4ccc(Cl)cc4F)CC3)N=CN21 (stereo unspecified)	0	2
O=[N+]([O-])c1ncn(CNc2cc(Br)cc3cccnc23)n1	-2	65*
O=S(=O)(Nc1nccs1)c1ccc(N=Cc2cc(Br)ccc2O)cc1	8	88*
CC(C)(C)n1nc2c(c1NC(=O)c1cccc(Br)c1)CSC2	3	53*
COc1ccc(CN(CCC2(C(C)C)CCOC(C)(C)C2)C(C)=O)cc1OC (stereo unspecified)	0	15
Cc1ccnc(NC(=O)C2CCCC2)c1	-2	-4
CC1=N/C(=C\c2ccc([N+](=O)[O-])cc2)C(=O)N1c1ccc(Cl)cc1C	-3	15
CCCc1nn(-c2ccc(Cl)c(Cl)c2)c(C(C)C)c1C(=O)N1CCOCC1	0	62*
COc1ccc(-c2cn3c(C(=O)NCc4cccs4)csc3n2)cc1	-3	10
Cc1cc(SCc2ncon2)c(C)cc1Cl	-4	.
CC(C)c1ccc(C2Nc3ccccc3NC3=C2C(=O)CC(c2cccs2)C3)cc1 (stereo unspecified)	-11	50
CCOc1ccc(NC(=O)N2CCc3cn(CC)c4cccc(c34)C2)cc1	-2	9
Cc1ccccc1CN1C(=O)/C(=C/C(=O)O)Sc2ccccc21	28	27
CCC1COCCS(=O)(=O)N1Cc1ccc(Cl)cc1 (stereo unspecified)	-4	-8
Cc1c(Cl)cccc1S(=O)(=O)N1CCCC(C)(C(=O)NCc2ccccc2)C1 (stereo unspecified)	-4	65*
COc1cc2c(cc1OC)C(C(=O)NCc1ccccn1)C(c1cccnc1)N(C)C2=O (stereo unspecified)	-6	-6
CCOc1ccc2c(=O)c(-c3ccccc3OC)coc2c1	-6	2
COc1ccc(C(CCN2CCCC2)c2c(OC)cc(OC)c3c(-c4ccccc4)cc(=O)oc23)cc1 (stereo unspecified)	-12	98*
SMILES	Pf apPOL block	mHTT CaM bind
CC(C)N1C[C@@H](C)C(=O)C[C@@H]1C	.	-8
Cc1ccn2c(NC(=O)C(C)C)c(-c3cccc(F)c3)nc2c1	5	-1
CCCC1CCC2(CCCN2CCOC(=S)Nc2cccc(Cl)c2)CC1 (stereo unspecified)	-4	28
COc1ccc(C2=NN(c3nc4ccccc4s3)C(=O)/C2=C\N(C)C)cc1	-1	73*
CCc1noc(C2CCCCN2C(=O)c2ccsc2)n1 (stereo unspecified)	8	-7
Cc1ccc(S(=O)(=O)c2cc3c(=O)n4ccccc4nc3n(Cc3cccnc3)c2=N)cc1	-8	5
CCC(=O)Nc1ccc(-c2nc3ncccc3o2)cc1	-1	3
COc1ccccc1NC(=O)N1CCc2[nH]cnc2C1c1ccccn1 (stereo unspecified)	-4	36
CC(C)CCn1c(NN)nc2c1c(=O)[nH]c(=O)n2C	-8	-7
CCC1(C)CC(CCNCc2ccc(OC)c(OC)c2)(c2ccccc2OC)CCO1 (stereo unspecified)	-11	12
CC(C)(C)c1cc(-c2n[nH]c(=S)n2-c2ccccc2)n(Cc2ccc(Cl)cc2Cl)n1	-8	.
CC1NC2(C(=O)N(C/C=C/c3ccccc3)c3ccccc32)C2C(=O)N(c3ccccc3)C(=O)C12 (stereo unspecified)	3	47
COc1ccc(N2CCN3c4cc(OC)ccc4CC(C(=O)NC4CC4)C3C2)cc1 (stereo unspecified)	-3	27
C=CCn1c(CSc2ccccc2[N+](=O)[O-])n[nH]c1=S	60*	.
O=C1CSC(=O)N1CC(O)Cn1c2ccc(Br)cc2c2cc(Br)ccc21 (stereo unspecified)	.	27
Oc1cccc(CNc2ccc3[nH]ncc3c2)c1	-5	77*
CCOc1ccc(-c2n[nH]c(C)c2-c2ccc(F)cc2)c(O)c1	1	24
Cc1cccc(N2CCN(C(=O)c3ccc4nc(-c5ccco5)c(-c5ccco5)nc4c3)CC2)c1C	0	78*
COC(=O)C12CC3CC(CC(NC(=O)c4ccc(=O)oc4)(C3)C1)C2	66*	14
